Results filed as inconclusive are left out. Active and inactive are the calls of the source. Unless noted, calls follow the shape of the dose curve; as a rule, active = well fitted cell-killing curve with a large enough effect; inconclusive = small, poorly fitted or top-dose-only effect; inactive = flat fitted curve, though single readings scatter.

Experiment [1] can be described thus: Cell Viability - LYMP2-002 (AID 977). Also: series mostly up to about 92 µM. In outline: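 Human lymphoblastoid cells, 2500/well, complete medium; 5 h 37 C settle; compound 24 h 37 C; CellTiter-Glo, 30 min RT; luminescence. Decrease in ATP = cytotoxicity; AC50 via Hill equation.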
Experiment [2] in a line: Cell Viability - LYMP2-006 (AID 978). Also: series mostly up to about 92 µM; nearly all actives have a fitted effect of over 60% in size. In outline:
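Potency values are Hill-fit AC50s for decreases in intracellular ATP (CellTiter-Glo luminescence). LYMP2-006 lymphoblastoid cells, 2500 per well, were exposed to compound in complete culture medium for 24 hr at 37 C.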

A short description of experiment [3]: Cell Viability - LYMP2-007 (AID 979).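 Also: cells exposed to compound for 24 h before reading; nearly all actives have a fitted effect of over 60% in size.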 A digest of the protocol:
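Cells are seeded at 2500 per well and rested 5 hr. Compounds are then added over a concentration series for 24 hr at 37 C. CellTiter-Glo is added for 30 min at room temperature before luminescence reading.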

Experiment [4] in a line: Cell Viability - LYMP2-008 (AID 980). Also: nearly all actives have a fitted effect of over 60% in size. In outline: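 Cells seeded at 2500/well and rested 5 hr at 37 C; compounds added over a concentration range and incubated 24 hr at 37 C; CellTiter-Glo added, 30 min at room temperature; luminescence read and AC50 fitted with Hill model.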
A short description of experiment [5]: Cell Viability - LYMP2-010 (AID 981). Also: nearly all actives have a fitted effect of over 55% in size. Also: potency is read from the fitted curve at half-maximal effect. In outline: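 Steps: seed 2500 LYMP2-010 cells per well; incubate 5 hr at 37 C; add compound; incubate 24 hr at 37 C; add CellTiter-Glo, wait 30 min at room temperature; read luminescence. Concentration-response fitted to Hill equation for AC50.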
A short description of experiment [6]: Cell Viability - LYMP2-012 (AID 982).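 Also: cellular ATP by luciferase luminescence where a drop means cytotoxicity; cells exposed to compound for one day before reading; nearly all actives have a fitted effect of over 55% in size.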
A short description of experiment [7]: Cell Viability - LYMP2-014 (AID 983). Also: series mostly up to about 92 µM; nearly all actives have a fitted effect of over 50% in size. In outline:
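Cells are plated at 2500/well and left 5 hr at 37 C. Compounds are added across a concentration range and incubated 24 hr at 37 C in complete medium. CellTiter-Glo is added, and luminescence is read after 30 min at room temperature.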

Experiment [8] can be described thus: Cell Viability - LYMP2-018 (AID 985).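 Also: compound exposure lasted 24 hr at 37 °C; nearly all actives have a fitted effect of over 50% in size.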 A digest of the protocol: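 Seed 2500 lymphoblastoid cells per well, incubate 5 hr at 37 C, add compound and incubate 24 hr at 37 C, add CellTiter-Glo, wait 30 min at room temperature, then read luminescence.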
Experiment [9] in a line: Cell Viability - LYMP2-020 (AID 986). Also: series mostly up to about 92 µM; nearly all actives have a fitted effect of over 55% in size. A digest of the protocol: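 Seed 2500 cells per well and incubate 5 hr at 37 C. Add compounds at a concentration series and incubate 24 hr at 37 C. Add CellTiter-Glo, wait 30 min at RT, read luminescence, and fit a Hill curve for AC50.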
The nature of experiment [10]: Cell Viability - LYMP2-022 (AID 987). Also: nearly all actives have a fitted effect of over 55% in size. In outline:
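Cells were seeded at 2500 per well, rested 5 hr at 37 C, and treated with titrated compounds for 24 hr at 37 C. Cellular ATP was then quantified by luciferase luminescence, and AC50 values were derived from Hill-modelled concentration-response curves.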

A short description of experiment [11]: Cell Viability - LYMP2-024 (AID 988). Also: nearly all actives have a fitted effect of over 60% in size. Also: potency is read from the fitted curve at half-maximal effect. In outline:
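qHTS cytotoxicity, human lymphoblastoid line, complete medium; 24 h cpd treatment, 37 C; CellTiter-Glo ATP luminescence readout; tetraoctylammonium bromide positive control; AC50 via Hill fit.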

The nature of experiment [12]: Cell Viability - LYMP2-026 (AID 989). Also: nearly all actives have a fitted effect of over 50% in size. In outline:
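Cells are seeded at 2500 per well and held 5 hr at 37 C. Compounds are added in concentration series for 24 hr, then CellTiter-Glo reagent is applied and luminescence read.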

A short description of experiment [13]: Cell Viability - LYMP1-002 - Assay at 40 hr (AID 994). Also: nearly all actives have a fitted effect of over 60% in size. In outline: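 Cells are plated at 2500 per well and rested 5 hr at 37 C. Compounds are added and incubated 40 hr at 37 C. CellTiter-Glo reagent is added for 30 min at room temperature before luminescence is read.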
The nature of experiment [14]: qHTS Assay for Identification of Small Molecule Inducers of Hypoxia Response (AID 2120; active = well fitted curve in the direction sought with a large enough effect in the signal ratio, with a control signal flat, not every such curve was filed as active; the % refers to the signal ratio). A digest of the protocol:
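Cell-based qHTS for reporter induction: hypoxia response element controlled beta-lactamase in ME-180 cells. Compounds incubated 17 h at 37 degrees C; activity from blue/green (460/530 nm) ratio, inducers ranked by AC50.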
On the technique in general: qHTS replaces the single test concentration by a dilution series.

A short description of experiment [15]: Cell Viability - LYMP2-025 (AID 976). Also: series mostly up to about 92 µM. A digest of the protocol: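 Acute cytotoxicity is scored as a concentration-dependent fall in intracellular ATP, measured by luciferase luminescence, in human lymphoblastoid LYMP2-025 cells exposed to compound for 24 hours at 37 C. AC50 values come from standard Hill fits.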
Experiment [16] is described as follows: Cell Viability - LYMP2-016 (AID 984). Also: nearly all actives have a fitted effect of over 55% in size. In outline: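 Cytotoxicity was scored by luminescent ATP content (CellTiter-Glo) after 24 h compound exposure at 37 C of a human lymphoblastoid line at 2500 cells/well. Concentration-response data were fitted to the Hill equation for AC50.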
The nature of experiment [17]: Cell Viability - LYMP1-002 - Assay at 24 hr (AID 993). A digest of the protocol: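 Acute toxicity is measured as concentration-dependent loss of cellular ATP in a human lymphoblastoid line (Coriell LYMP1-002) after 24 h treatment in complete medium. ATP is quantified by luciferase luminescence and AC50 derived by Hill modelling.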

Turning to `CCCCCCC=O`, the Potency result in experiment [1], in [2], in experiment [3], in experiment [4], in [5] and in [6] was “inactive” in each case. The Potency result in experiment [7], in experiment [8], in experiment [9], in [10], in experiment [11] and in experiment [13] was “inactive” in each case. Further, the call in [12] and in experiment [14] was inactive.
Consider `Cc1ccccc1Br`, for which the Potency entry in experiment [15], in [1], in experiment [2], in experiment [3], in experiment [4] and in experiment [6] was “inactive” throughout. The Potency result in [7], in experiment [16], in experiment [8], in experiment [9], in experiment [10] and in experiment [11] was “inactive” in each case. In addition, the Potency result in experiment [17] and in experiment [13] was “inactive” each time. For the same molecule, the molecule was called inactive in [12] and in experiment [14].
`COC(=O)c1ccccc1`: the Potency result in experiment [15], in [1], in experiment [2], in experiment [3], in [4] and in experiment [6] was “inactive” in each case. Also, the Potency result in experiment [7], in [16], in experiment [8], in experiment [9], in experiment [11] and in [17] was “inactive” throughout. Further, the Potency entry in experiment [13] was “inactive”. Moreover, the result in [12] and in experiment [14] was inactive.
`O=Cc1cccc(Br)c1`: the Potency result in experiment [1], in experiment [2], in experiment [3], in [4], in experiment [5] and in experiment [6] was “inactive” throughout. For the same molecule, the Potency result in experiment [7], in experiment [16], in experiment [8], in experiment [9], in [10] and in experiment [17] was “inactive” throughout. Also, the Potency entry in experiment [13] was “inactive”. Also, the molecule was called inactive in [12] and in experiment [14].
Turning to `O=[N+]([O-])c1ccccc1CCO`, the Potency result in experiment [15], in experiment [1], in experiment [3], in experiment [4], in experiment [5] and in experiment [6] was “inactive” in each case. The Potency result in experiment [7], in [16], in experiment [8], in [9], in experiment [10] and in [11] was “inactive” throughout. The Potency result in experiment [17] and in experiment [13] was “inactive” in each case. The molecule was classed as inactive in experiment [12] and in [14].
In the case of `c1ccc2n[nH]nc2c1`, the Potency entry in experiment [15], in experiment [1], in experiment [3], in [4], in experiment [6] and in [7] was “inactive” in each case. Moreover, the Potency result in experiment [16], in experiment [8], in experiment [9], in experiment [10], in experiment [11] and in experiment [17] was “inactive” each time. The Potency result in experiment [13] was “inactive”. The call in [12] and in [14] was inactive.
Consider `Cc1ccc2c(c1[N+](=O)[O-])C(=O)c1ccccc1C2=O`, for which the Potency result in [15], in [1], in experiment [3], in experiment [4], in [5] and in [6] was “inactive” each time. Moreover, the Potency entry in experiment [16], in experiment [8], in experiment [9], in experiment [17] and in [13] was “inactive” in each case. Besides, the call in [12] and in [14] was inactive.
With `Cc1ccc(C)c([N+](=O)[O-])c1`, the Potency entry in experiment [15], in experiment [1], in [3], in experiment [4], in experiment [5] and in experiment [6] was “inactive” in each case. The Potency result in experiment [7], in [16], in experiment [8], in [9], in experiment [10] and in experiment [11] was “inactive” each time. In addition, in experiment [13], the Potency entry was “inactive”. For the same molecule, the call in experiment [12] and in experiment [14] was inactive.
For the molecule `CC1CCCO1` (configuration not stated), the Potency entry in experiment [15], in [1], in [3], in experiment [4], in experiment [5] and in experiment [6] was “inactive” throughout. Moreover, the Potency result in [7], in experiment [16], in experiment [8], in experiment [9], in [10] and in [11] was “inactive” throughout. Also, the Potency entry in experiment [17] and in experiment [13] was “inactive” throughout. Besides, the outcome in [12] and in experiment [14] was inactive.
With `O=Nc1ccc(NO)cc1`, the Potency result in experiment [15], in [1] and in [4] was “inactive” each time. Further, the Potency is 50.1 µM (active) in [5] and 39.8 µM (active) in [11]. Also, the molecule was called inactive in experiment [12] and in [14].
In the case of `NC(=S)NNC(N)=S`, the Potency result in experiment [15], in experiment [1], in experiment [3], in experiment [4], in experiment [5] and in [6] was “inactive” each time. The Potency entry in experiment [7], in experiment [16], in [9], in experiment [10], in experiment [11] and in [17] was “inactive” throughout. For the same molecule, the Potency entry in experiment [13] was “inactive”. The molecule was classed as inactive in experiment [12] and in experiment [14].
Regarding `CCCCC(CC)C(=O)O` (configuration not stated), the Potency entry in experiment [15], in experiment [1], in [3], in experiment [4], in experiment [5] and in experiment [6] was “inactive” in each case. Besides, the Potency entry in experiment [7], in experiment [16], in experiment [8], in experiment [9], in [10] and in [11] was “inactive” each time. Besides, the Potency entry in experiment [17] and in experiment [13] was “inactive” in each case. Moreover, the molecule was classed as inactive in [14].
In the case of `CCOC(=O)C(C)C(C)=O` (configuration not stated), the Potency entry in experiment [1], in experiment [2], in experiment [3], in [4], in [5] and in [6] was “inactive” each time. Moreover, the Potency result in experiment [7], in experiment [16], in experiment [9], in [10], in experiment [11] and in experiment [17] was “inactive” each time. For the same molecule, the Potency entry in [13] is “inactive”. Besides, the result in experiment [12] and in experiment [14] was inactive.
`CC(C)N(C)C`: the Potency entry in experiment [1], in [2], in experiment [3], in experiment [4], in experiment [6] and in experiment [7] was “inactive” throughout. For the same molecule, the Potency entry in experiment [16], in [8], in experiment [9], in [10], in experiment [11] and in [13] was “inactive” in each case. Moreover, the molecule was called inactive in experiment [12] and in experiment [14].
For `COC(=O)CCCC(=O)OC`, the Potency result in [15], in experiment [1], in [3], in experiment [4], in experiment [6] and in [16] was “inactive” each time. Moreover, the Potency result in experiment [8], in experiment [9], in [10], in [11] and in experiment [17] was “inactive” each time. Besides, the molecule was classed as inactive in experiment [12] and in experiment [14].
`Cc1ccc(C)o1`: the Potency entry in [1], in [2], in [3], in [4], in [5] and in experiment [6] was “inactive” each time. The Potency result in experiment [7], in experiment [16], in experiment [8], in [9], in experiment [10] and in [11] was “inactive” throughout. Also, the Potency result in experiment [17] and in experiment [13] was “inactive” each time. The result in experiment [14] was inactive.
For the molecule `NS(=O)(=O)O`, the Potency entry in [1], in experiment [3], in [4], in experiment [5], in [6] and in experiment [7] was “inactive” in each case. In addition, the Potency result in [16], in experiment [8], in experiment [9], in [10], in [11] and in experiment [17] was “inactive” each time. Also, the Potency entry in [13] is “inactive”. In addition, in [14], the result was inactive.
On to `Cc1ccccc1C(=O)O`, for which the Potency result in experiment [1], in [2], in experiment [3], in experiment [4], in [5] and in experiment [6] was “inactive” each time. Also, the Potency result in experiment [7], in experiment [16], in [8], in experiment [9], in [10] and in [13] was “inactive” in each case. The outcome in experiment [12] and in experiment [14] was inactive.
For the molecule `CC(C)CO`, the Potency entry in [15], in experiment [1], in experiment [3], in experiment [4], in [5] and in [6] was “inactive” throughout. Further, the Potency result in experiment [7], in experiment [16], in experiment [9], in experiment [10], in experiment [11] and in [17] was “inactive” each time. Further, the Potency entry in experiment [13] was “inactive”. The molecule was called inactive in [12] and in experiment [14].

The values above are taken from PubChem BioAssay (NCATS).
